Reference: PubChem BioAssay
Calls of active or inactive are those of the source. Unless noted, no rule for the calls is given here.

Legend:
[1] = anti-His antibody binders, primary screen, artefact control for SMM control protein annotation, biochemical, small-molecule microarray, 635 nm fluorescence (AID 1128); conditions: anti-His Alexa647 antibody binding, higher = more signal;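 also: score merges feature fluorescence with signal-to-noise for each printed compound spot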
[2] = test system: Human papillomavirus type 1a E7 protein (residues 1-88); experiment: HPV1a E7 small-molecule binders, primary screen, biochemical, small-molecule microarray, residues 1-88, 635 nm (AID 1129); conditions: small-molecule microarray binding, fluorescence 635 nm; higher = more signal
[3] = molecular target: Focal adhesion kinase 1 (Homo sapiens) (UniProt Q05397); experiment: small-molecule microarray binders of FAK, primary screen, biochemical, 635/667 nm fluorescence, BSA, DTT (AID 1130); conditions: PTK2 binding, 635 nm fluorescence, higher = more signal;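 also: composite of spot emission at 667 nm and signal to noise over triplicate slides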
[4] = test system: Fibrinogen (Alexa647-labelled); experiment: fibrinogen binders on compound microarrays, profiling panel, artefact control for SMM control-protein annotation, biochemical, small-molecule microarray, 635/667 nm fluorescence (AID 1131); conditions: fibrinogen-A647 binding fluorescence, higher = more signal;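 also: z-score merges 667 nm fluorescence with per-spot signal-to-noise over triplicate slides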
[5] = molecular target: Follistatin (Homo sapiens) (UniProt P19883); experiment: follistatin binders on small-molecule microarrays, primary screen, biochemical, small-molecule microarray, 635/667 nm fluorescence (AID 1132); conditions: FST binding, 635 nm fluorescence, higher = more signal
[6] = molecular target: Fibroblast growth factor 2 (Homo sapiens) (UniProt P09038); experiment: FGF2 binders on small-molecule microarrays, primary screen, biochemical, small-molecule microarray, 635/667 nm fluorescence (AID 1133); conditions: small-molecule microarray binding, FGF2, fluorescence 635/667; higher = more signal
[7] = mitochondrial membrane potential change in A549 cells, profiling panel, cell-based, JC-1 fluorescence, basal, 24 h, 100 nL (AID 1138); conditions: higher = more signal;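 also: A549 lung adenocarcinoma cells under basal conditions with no added stimulus; test concentration not given here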
[8] = test system: Lefty1; experiment: Lefty1 binders on small-molecule microarrays, primary screen, biochemical, small-molecule microarray, 635/667 nm fluorescence (AID 1139); conditions: small-molecule microarray binding, fluorescence 635/667; higher = more signal
[9] = test system: wheat germ agglutinin (Triticum aestivum), Alexa647-labelled; experiment: wheat germ agglutinin binders on compound microarrays, profiling panel, artefact control for SMM control-protein annotation, biochemical, small-molecule microarray, 635/667 nm fluorescence (AID 1140); conditions: WGA-A647 binding, 635 nm fluorescence, higher = more signal;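 also: score merges 667 nm feature emission with signal to noise over triplicate slides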
[10] = molecular target: Luciferin 4-monooxygenase (Photinus pyralis) (UniProt P08659); experiment: firefly luciferase enzyme inhibitors, primary screen, biochemical, luminescence, purified enzyme, 2006 set (AID 1141); conditions: SteadyGlo luminescence, 30 min, higher = more signal, called active from +8 up or from −8 down;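 also: cell-free assay with purified firefly luciferase at 100 ng per well in PBS; test concentration not given here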
[11] = test system: Wnt5a (protein binding on small-molecule microarray); experiment: Wnt5a binders on small-molecule microarray, primary screen, biophysical, 635/667 nm fluorescence (AID 1142); conditions: 635 nm fluorescence, higher = more signal;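 also: fluorescence read at 667 nm with signal to noise per printed feature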
[12] = cell viability in Huh7 cells, primary screen, cytotoxicity control for HCV replication inhibitor project, CellTiter-Glo luminescence, basal, 48 h (AID 1143); conditions: Huh7 HCV replicon, higher = more signal, called active from +8 up or from −8 down;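 also: Huh7 hepatoma cells carrying a hepatitis C replication reporter with no stimulus; test concentration not given here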
[13] = P. aeruginosa biofilm formation inhibitors, primary screen, PAO1 strain, BacTiter-Glo luminescence, LB-PBS (AID 1144); conditions: 12 h, higher = more signal
[14] = CREB reporter modulators without forskolin, primary screen, cell-based, PC12, CRE-LacZ reporter, unstimulated (AID 1145); conditions: no forskolin, luminescence, 4.5 h, higher = more signal, called active from +8 up or from −8 down
[15] = CREB reporter modulators under forskolin, primary screen, cell-based, PC12, CRE-LacZ reporter, forskolin-stimulated (AID 1146); conditions: luminescence, 4.5 h, higher = more signal, called active from +8 up or from −8 down;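 also: PC12 cells with 6xCRE LacZ reporter stimulated by forskolin 10 µM; beta-galactosidase reporter signal reflecting CREB driven transcription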
[16] = molecular target: Streptavidin (Streptomyces avidinii) (UniProt P22629); experiment: streptavidin binders on small-molecule microarray, primary screen, artefact control for SMM compound annotation, biophysical, 635/667 nm fluorescence (AID 1147); conditions: streptavidin binding, higher = more signal;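 also: signal reflects streptavidin binding to arrayed compounds as a control protein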
[17] = small-molecule binders of probe aInhba, primary screen, biochemical, small-molecule microarray, 635/667 nm fluorescence (AID 1148); conditions: higher = more signal;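 also: score merges 667nm spot fluorescence with signal-to-noise for antibody binding to printed compounds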
[18] = molecular target: Torsin-1A (Homo sapiens) (UniProt O14656); experiment: torsin A binders from cell lysate, primary screen, small-molecule microarray, wild-type, 635/667 nm (AID 1149); conditions: COS7 hTOR1A-WT lysate, 635 nm fluorescence, higher = more signal
[19] = molecular target: Torsin-1A (Homo sapiens) (UniProt O14656); experiment: small-molecule binders of mutant TOR1A in lysate, primary screen, cell lysate, small-molecule microarray, COS7 lysate, 635/667 nm fluorescence (AID 1150); conditions: COS7 hTOR1A mutant lysate, 635 nm fluorescence, higher = more signal;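 also: score pools 667 nm emission and signal to noise measuring lysate protein binding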
[20] = test system: Sonic hedgehog protein (Shh); experiment: small-molecule binders of Shh protein, primary screen, biochemical, small-molecule microarray, 635/667 nm fluorescence (AID 1151); conditions: small-molecule microarray binding, 635 nm fluorescence; higher = more signal;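 also: Shh protein binding to compounds spotted on small-molecule microarray slides; score combines spot fluorescence intensity with signal-to-noise across triplicate slides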

Chain of Fibroblast growth factor 2 (Homo sapiens) (P09038 whole entry, looked up): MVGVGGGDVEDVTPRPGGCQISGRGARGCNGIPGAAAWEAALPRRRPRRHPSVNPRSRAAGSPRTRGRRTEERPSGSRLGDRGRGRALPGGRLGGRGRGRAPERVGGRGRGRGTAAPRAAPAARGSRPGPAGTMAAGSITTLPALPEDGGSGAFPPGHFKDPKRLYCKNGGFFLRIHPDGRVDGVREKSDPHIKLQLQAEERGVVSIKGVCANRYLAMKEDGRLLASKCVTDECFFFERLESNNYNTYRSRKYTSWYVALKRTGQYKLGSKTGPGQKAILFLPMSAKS
Chain of Streptavidin (Streptomyces avidinii) (P22629 whole entry, looked up): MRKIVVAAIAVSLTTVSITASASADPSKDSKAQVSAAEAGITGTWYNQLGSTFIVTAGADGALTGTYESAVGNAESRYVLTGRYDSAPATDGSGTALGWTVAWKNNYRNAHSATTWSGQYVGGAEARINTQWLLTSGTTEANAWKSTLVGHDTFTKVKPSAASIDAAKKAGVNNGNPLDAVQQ
Chain of Focal adhesion kinase 1 (Homo sapiens) (Q05397 whole entry, looked up): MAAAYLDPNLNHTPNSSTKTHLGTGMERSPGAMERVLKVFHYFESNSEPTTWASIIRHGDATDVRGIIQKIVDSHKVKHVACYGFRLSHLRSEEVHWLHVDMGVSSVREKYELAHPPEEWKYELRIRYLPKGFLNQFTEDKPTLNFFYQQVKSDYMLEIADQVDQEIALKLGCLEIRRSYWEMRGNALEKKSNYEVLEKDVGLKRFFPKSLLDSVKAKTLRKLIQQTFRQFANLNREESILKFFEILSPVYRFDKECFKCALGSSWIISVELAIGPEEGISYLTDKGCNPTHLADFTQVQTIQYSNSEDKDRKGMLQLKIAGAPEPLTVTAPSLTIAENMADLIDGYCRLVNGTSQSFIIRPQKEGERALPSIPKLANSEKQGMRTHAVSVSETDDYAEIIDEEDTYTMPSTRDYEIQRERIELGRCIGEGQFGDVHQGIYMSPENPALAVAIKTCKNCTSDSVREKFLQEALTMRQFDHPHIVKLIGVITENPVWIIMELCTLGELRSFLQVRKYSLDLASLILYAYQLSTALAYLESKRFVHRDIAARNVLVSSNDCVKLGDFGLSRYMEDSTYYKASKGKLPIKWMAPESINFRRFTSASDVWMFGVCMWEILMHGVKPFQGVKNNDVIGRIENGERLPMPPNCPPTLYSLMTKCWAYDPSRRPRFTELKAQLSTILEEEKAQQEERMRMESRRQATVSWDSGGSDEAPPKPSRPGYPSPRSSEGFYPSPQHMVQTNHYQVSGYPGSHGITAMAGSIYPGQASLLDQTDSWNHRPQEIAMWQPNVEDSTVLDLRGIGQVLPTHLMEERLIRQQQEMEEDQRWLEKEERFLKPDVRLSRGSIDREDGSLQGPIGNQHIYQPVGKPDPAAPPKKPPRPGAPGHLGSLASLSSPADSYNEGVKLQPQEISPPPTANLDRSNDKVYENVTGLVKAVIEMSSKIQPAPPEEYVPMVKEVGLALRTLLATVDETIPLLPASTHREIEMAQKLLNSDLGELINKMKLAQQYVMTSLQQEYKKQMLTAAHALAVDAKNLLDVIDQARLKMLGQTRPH
Chain of Luciferin 4-monooxygenase (Photinus pyralis) (P08659 whole entry, looked up): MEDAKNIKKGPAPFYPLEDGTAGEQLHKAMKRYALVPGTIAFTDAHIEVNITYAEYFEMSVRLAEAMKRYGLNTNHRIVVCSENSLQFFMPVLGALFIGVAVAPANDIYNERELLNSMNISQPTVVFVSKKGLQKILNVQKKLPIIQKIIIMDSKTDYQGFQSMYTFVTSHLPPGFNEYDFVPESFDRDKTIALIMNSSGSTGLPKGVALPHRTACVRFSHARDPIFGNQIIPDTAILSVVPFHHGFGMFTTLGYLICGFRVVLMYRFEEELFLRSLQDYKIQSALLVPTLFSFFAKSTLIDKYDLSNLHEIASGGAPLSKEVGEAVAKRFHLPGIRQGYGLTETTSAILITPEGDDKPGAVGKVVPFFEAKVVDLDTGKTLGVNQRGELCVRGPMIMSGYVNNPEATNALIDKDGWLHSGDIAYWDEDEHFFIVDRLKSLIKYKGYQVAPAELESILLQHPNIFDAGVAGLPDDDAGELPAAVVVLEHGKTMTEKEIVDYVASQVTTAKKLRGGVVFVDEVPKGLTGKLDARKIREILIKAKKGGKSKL
Chain of Torsin-1A (Homo sapiens) (O14656 whole entry, looked up): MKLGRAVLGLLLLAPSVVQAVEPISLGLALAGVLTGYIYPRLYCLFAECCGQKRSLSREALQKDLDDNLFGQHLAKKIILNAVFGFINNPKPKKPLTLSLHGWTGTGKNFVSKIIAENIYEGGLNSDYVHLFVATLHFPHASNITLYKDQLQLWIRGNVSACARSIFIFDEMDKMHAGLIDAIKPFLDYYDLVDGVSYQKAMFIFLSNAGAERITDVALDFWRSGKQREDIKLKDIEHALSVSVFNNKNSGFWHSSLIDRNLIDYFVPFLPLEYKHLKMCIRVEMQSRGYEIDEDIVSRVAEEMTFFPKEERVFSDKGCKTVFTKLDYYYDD
Chain of Follistatin (Homo sapiens) (P19883 whole entry, looked up): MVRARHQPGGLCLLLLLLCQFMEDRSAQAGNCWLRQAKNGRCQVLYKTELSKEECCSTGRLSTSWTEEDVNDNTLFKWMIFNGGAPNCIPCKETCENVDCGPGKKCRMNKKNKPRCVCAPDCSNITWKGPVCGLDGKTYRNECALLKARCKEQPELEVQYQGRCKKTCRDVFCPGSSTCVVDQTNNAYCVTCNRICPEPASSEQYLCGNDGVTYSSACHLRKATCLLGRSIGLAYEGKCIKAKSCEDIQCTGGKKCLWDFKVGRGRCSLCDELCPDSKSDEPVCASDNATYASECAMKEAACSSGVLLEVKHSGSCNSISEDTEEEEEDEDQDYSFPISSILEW

| Structure (SMILES) | composite z-score [1] | composite z-score [2] | composite z-score [3] | composite z-score [4] | composite z-score [5] | composite z-score [6] | z-score [7] | composite z-score [8] | composite z-score [9] | z-score [10] | composite z-score [11] | z-score [12] | z-score [13] | z-score [14] | z-score [15] | composite z-score [16] | composite z-score [17] | composite z-score [18] | composite z-score [19] | composite z-score [20] |
| --- | --- | --- | --- | --- | --- | --- | --- | --- | --- | --- | --- | --- | --- | --- | --- | --- | --- | --- | --- | --- |
| C=CC[C@]1(C(=O)N(C)C)COC(c2ccc(OCCCO)cc2)=N1 | 3.41 | 1.09 | 0.268 | -0.744 | 0.517 | 0.982 | -0.392 | -0.26 | 0.615 | -2.7 (inactive) | 1.07 | -1.88 (inactive) | -1.15 (inactive) | 2.5 (inactive) | -1.45 (inactive) | 2.12 | 0.3 | 0.577 | 1.85 | -0.174 |
| COCCOC(=O)N1C(=O)[C@@]2(c3cc(C#CC4=CCCCC4)ccc31)[C@H](C(=O)N1CCc3cc(OC)c(OC)cc3C1)[C@H]1C(=O)O[C@H](c3ccccc3)[C@H](c3ccccc3)N1[C@@H]2c1ccc(O)cc1 | 1.62 | 1.2 | 0.596 | 0.947 | 0.861 | 0.998 | -0.608 | 0.917 | 0.854 | -0.914 (inactive) | 0.718 | -0.447 (inactive) | 0.108 (inactive) | -0.321 (inactive) | -0.539 (inactive) | 1.85 | 0.467 | 0.544 | 1.23 | 1.67 |
| CCOC(=O)C1=CC[C@@H](c2ccccc2)N(S(=O)(=O)C[Si](C)(C)C)[C@H]1c1ccccc1 | 1.07 | 1.19 | 0.656 | 0.996 | 1.21 | 0.497 | -1.48 | 0.562 | 0.862 | 2.37 (inactive) | 0.389 | -2.78 (inactive) | -0.667 (inactive) | -0.63 (inactive) | 1.56 (inactive) | 1.48 | 0.127 | 0.899 | 0.799 | 0.257 |
| CC(C)C[C@@H]1NC(=O)[C@@H]2C[C@H](C(=O)NCCCC[N+](C)(C)C)[C@H](c3ccc(O)cc3)N2C1=O | 2.63 | 0.643 | -0.133 | 0.354 | 1.42 | 1.76 | -0.694 | 1.67 | 0.479 | -0.948 (inactive) | 0.814 | -0.394 (inactive) | -1.08 (inactive) | 0.285 (inactive) | -0.387 (inactive) | 0.0306 | 0.0669 | 1.47 | 1.2 | 2.13 |
| COC(=O)C1=CC(CCCO)=CC(C2CC2)N(Cc2cccc(OC(F)(F)F)c2)C=C1C(=O)OC (stereo not given) | 1 | 0.846 | 1.03 | 0.884 | 0.0058 | -0.653 | 1.1 | 0.126 | 0.824 | 0.189 (inactive) | 0.172 | -1.15 (inactive) | -0.393 (inactive) | -0.0243 (inactive) | 0.969 (inactive) | 0.307 | 0.0711 | -0.38 | 0.497 | -0.153 |
| CN(C)C(=O)[C@]1(Cc2ccccc2)N=C(c2ccc(OCCCO)cc2)O[C@@H]1c1ccccc1 | 2.94 | 1.25 | 0.593 | 1 | 0.973 | -0.263 | 0.473 | -0.222 | 1.2 | -0.701 (inactive) | 0.0831 | -3.35 (inactive) | 0.18 (inactive) | 1.24 (inactive) | 0.14 (inactive) | 0.589 | 0.0184 | 0.193 | 0.71 | -0.46 |
| Cc1c(NC(=O)/C(C#N)=C/c2ccc(Cl)cc2)c(=O)n(-c2ccccc2)n1C | 0.753 | 0.8 | -0.171 | 1.03 | 0.114 | 0.627 | 1.28 | 0.466 | 0.794 | -0.304 (inactive) | -0.159 | -1.62 (inactive) | -1.04 (inactive) | -0.374 (inactive) | -1.64 (inactive) | 1.33 | -0.0259 | 0.34 | 0.407 | -0.217 |
| CC(C)CNC(=O)[C@@H]1c2ccccc2C(=O)N(CC23CC4CC(CC(C4)C2)C3)[C@H]1c1ccc(CO)cc1 | 1.94 | 1.14 | 0.257 | 0.592 | 0.466 | -0.0903 | 0.47 | 0.366 | 0.674 | 1.27 (inactive) | 0.0626 | -3.74 (inactive) | -1.44 (inactive) | -0.206 (inactive) | -0.401 (inactive) | 0.524 | -0.212 | -0.218 | 0.546 | 0.354 |
| COCCOC(=O)N1C(=O)[C@@]2(c3cc(C#CC4(O)CCCCCC4)ccc31)[C@H](C(=O)NC[C@H](O)c1ccccc1)[C@H]1C(=O)O[C@H](c3ccccc3)[C@H](c3ccccc3)N1[C@@H]2c1ccc(O)cc1 | 1.39 | 1.18 | 0.392 | 0.721 | 0.37 | 0.774 | 0.139 | 0.439 | 0.721 | -0.474 (inactive) | 0.233 | -0.622 (inactive) | 0.588 (inactive) | 0.342 (inactive) | 0.0418 (inactive) | 0.315 | 0.12 | 0.415 | 0.174 | 1.07 |
